According to PubChem BioAssay (NCATS):
Results filed as inconclusive are left out. A call without a number means that no potency is given here. Activity calls are given as the source filed them. Unless noted, the call rests on the fitted dose curve; in most records, active means well fitted curve in the direction sought with a large enough effect; inconclusive means small, poorly fitted or top-dose-only effect, or another doubt; inactive means no such curve, though single readings can be large; an effect the other way counts as inactive or inconclusive.

What was measured:
[1] = target: Mitogen-activated protein kinase 10 (Mus musculus) (UniProt Q61831); experiment: JNK3 AlphaScreen Assay (AID 530; active means well fitted curve in either direction with a large enough effect, not every such curve was filed as active;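 further: kinase came from lysate of stimulated human HepG2 cells; signal reports phosphorylation of biotinylated GST-cJun 1-79 at Ser73 with 10 µM ATP; series mostly up to about 57 µM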)
Method in brief: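 Activity was read by AlphaScreen after JNK3-containing HepG2 lysate (cytokine pre-activated) phosphorylated biotinylated GST-cJun with 10 uM ATP at room temperature. Phospho-Ser73 cJun antibody with Protein-A acceptor beads provided detection.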

[2] = target: Cytochrome P450 3A4 (Homo sapiens) (UniProt P08684); experiment: qHTS Assay for Inhibitors and Substrates of Cytochrome P450 3A4 (AID 884); further: nearly all actives have a fitted effect of over 50% in size; further: potency means the concentration at half of the fitted maximal effect
Cytochrome P450 3A4 (Homo sapiens), sequence (P08684 whole entry, looked up): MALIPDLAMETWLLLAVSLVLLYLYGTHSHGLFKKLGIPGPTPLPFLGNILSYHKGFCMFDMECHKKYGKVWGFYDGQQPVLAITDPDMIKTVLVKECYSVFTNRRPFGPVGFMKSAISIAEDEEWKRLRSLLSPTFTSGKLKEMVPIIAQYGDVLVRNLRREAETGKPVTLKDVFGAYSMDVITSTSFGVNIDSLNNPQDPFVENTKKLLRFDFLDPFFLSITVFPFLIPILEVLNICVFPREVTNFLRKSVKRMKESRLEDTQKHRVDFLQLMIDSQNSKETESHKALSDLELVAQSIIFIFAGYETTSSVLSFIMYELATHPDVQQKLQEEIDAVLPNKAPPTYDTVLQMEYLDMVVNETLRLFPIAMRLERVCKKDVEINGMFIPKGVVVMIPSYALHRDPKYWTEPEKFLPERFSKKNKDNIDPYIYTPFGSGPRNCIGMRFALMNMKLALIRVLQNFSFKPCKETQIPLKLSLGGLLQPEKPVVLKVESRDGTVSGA
Method in brief: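 Luminescent readout of luciferin produced by CYP3A4 (20 nM) dealkylation of Luciferin-PPXE, 25 uM (its KM). NADPH-driven reaction ran 60 min at RT after 10 min compound preincubation; data scaled to 57 uM ketoconazole as 100% inhibition.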

[3] = target: Cytochrome P450 3A4 (Homo sapiens) (UniProt P08684); experiment: qHTS Assay for Activators of Cytochrome P450 3A4 (AID 885); further: nearly all actives have a fitted effect of over 65% in size; further: potency means the concentration at half of the fitted maximal effect
Method in brief: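 Activators are scored by enhanced luminescence from CYP3A4 conversion of luciferin-PPXE (25uM, equal to KM) to luciferin, after 60 min at RT with an NADPH-regenerating system.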

Row | Compound | outcome [1] | Potency [2] | Potency [3]
1 | COCCNC(=O)[C@H](C)/C=C(\c1cccnc1)C(NC(=O)OCc1ccccc1)c1ccc(C(=O)OC)cc1 (stereo not given in full) | inactive | 5.01 µM (active) | inactive
2 | COC(=O)[C@@]1(C)C=C[C@@H](Cc2ccccc2)N1C | inactive | 12.6 µM (active) | inactive
3 | COC(=O)[C@@H]1C[C@H]1[C@@H](NC(=O)c1ccc(Br)cc1)c1ccccc1 | inactive | 25.1 µM (active) | inactive
4 | COC(=O)c1ccc(C(NC(=O)OCc2ccccc2)/C(I)=C/[C@@H](C)C(=O)NCC2CC2)cc1 (stereo not given in full) | inactive | 3.98 µM (active) | inactive
5 | C[C@]1(C(=O)NCc2cc(F)cc(C(F)(F)F)c2)C=C[C@@H](Cc2ccccc2)N1C(=O)c1ccccc1 | inactive | 2 µM (active) | inactive
6 | CC1=C(C(=O)OCc2ccccc2)C(C2CCCCC2)NC(=O)N1CCCCCC(=O)O (stereo not given) | inactive | inactive | 15.8 µM (active)
7 | COC(=O)c1ccc(C(NC(=O)OCc2ccccc2)/C(=C/[C@@H](C)C(=O)N(C)C)c2cccnc2)cc1 (stereo not given in full) | inactive | 5.01 µM (active) | inactive
8 | CC(C)CC1(C(=O)NCCN2CCOCC2)C=CCN1C(=O)c1ccccc1 (stereo not given) | inactive | 12.6 µM (active) | inactive
9 | COC(=O)c1ccc(C(NC(=O)OCc2ccccc2)/C(C)=C/[C@@H](C)C(=O)NCc2nn(-c3ccccc3)nc2C)cc1 (stereo not given in full) | inactive | 2.51 µM (active) | inactive
10 | CCCC[C@@H]1C[C@H]1[C@@H](NP(=O)(c1ccccc1)c1ccccc1)c1ccccc1OC | inactive | 3.98 µM (active) | inactive
11 | CCC[C@@H]1C[C@@]1(CCC)[C@@H](NC(=O)Oc1ccccc1)c1ccc(C(=O)OC)cc1 | inactive | 15.8 µM (active) | inactive
12 | CCCCNC(=O)C(c1ccc(-c2ccccc2)cc1)N(CCN1CCOCC1)C(=O)CCCCCN1C(=O)NC(c2ccc([N+](=O)[O-])cc2)C(C(=O)OCc2ccccc2)=C1C (stereo not given) | inactive | 2.51 µM (active) | inactive
13 | CCCCCCN(C(=O)CCCCCN1C(=O)NC(c2ccc(C(F)(F)F)cc2)C(C(=O)OCc2ccccc2)=C1C)C(C(=O)NCCCC)c1ccc(OCC(=O)OC)c(C(=O)OC)c1 (stereo not given) | inactive | 3.98 µM (active) | inactive
14 | CC1=C(C(=O)OCc2ccccc2)C(c2ccccc2-c2ccccc2)NC(=O)N1CCCCCC(=O)O (stereo not given) | inactive | 10 µM (active) | inactive
15 | COC(=O)c1ccc(C(NC(=O)OCc2ccccc2)/C(=C/[C@@H](C)C(=O)NCCF)c2cccnc2)cc1 (stereo not given in full) | inactive | 6.31 µM (active) | inactive
16 | Cc1cc(CNC(=O)C(C)Cc2ccccc2)nn1C (stereo not given) | inactive | 10 µM (active) | inactive
17 | COC(=O)c1ccc(C(NC(=O)OCc2ccccc2)/C(=C/[C@@H](C)C(=O)N(C)Cc2cccnc2)c2cccnc2)cc1 (stereo not given in full) | inactive | 0.631 µM (active) | inactive
18 | CNC(=O)[C@H](C)/C=C/C(NC(=O)OCc1ccccc1)c1ccc(C(=O)OC)cc1 (stereo not given in full) | inactive | 7.94 µM (active) | inactive
19 | CC(Cc1ccccc1)C(=O)NCCO (stereo not given) | inactive | 15.8 µM (active) | inactive
20 | COC(=O)c1ccc(C(NC(=O)OCc2ccccc2)/C(C)=C/[C@@H](C)C(=O)NCc2nc3ccccc3s2)cc1 (stereo not given in full) | inactive | 3.98 µM (active) | inactive
21 | CNC(=O)[C@@H]1C[C@H]1[C@@H](NC(=O)OCc1ccccc1)c1ccccc1 | inactive | 12.6 µM (active) | inactive

Row | Compound | outcome [1] | Potency [2] | Potency [3]
22 | CC(=O)N1[C@H](Cc2ccccc2)C=C[C@]1(C)C(=O)NCc1ccc(C)o1 | inactive | 7.94 µM (active) | inactive
23 | C[C@]1(C(=O)NCC2CC2)C=C[C@@H](Cc2ccccc2)N1C(=O)c1ccccc1 | inactive | 2 µM (active) | inactive
24 | CCCCNC(=O)C(c1ccc(OCC(=O)OC)c(C(=O)OC)c1)N(CCc1ccccn1)C(=O)CCCCCN1C(=O)NC(c2ccc(-c3ccccc3)cc2)C(C(=O)OCc2ccccc2)=C1C (stereo not given) | inactive | 7.94 µM (active) | inactive
25 | COC(=O)c1ccc(C(NC(=O)OCc2ccccc2)/C(F)=C/[C@@H](C)C(=O)NCc2ccc(OC)c(OC)c2)cc1 (stereo not given in full) | inactive | 5.01 µM (active) | inactive
26 | COC(=O)c1ccc(C(NC(=O)OCc2ccccc2)/C(C)=C/[C@@H](C)C(=O)NC2CCCCC2)cc1 (stereo not given in full) | inactive | 2 µM (active) | inactive
27 | COC(=O)c1ccc(C(NC(=O)OCc2ccccc2)/C(=C/[C@@H](C)C(=O)NCc2cc(F)cc(F)c2)c2cccnc2)cc1 (stereo not given in full) | inactive | 1.58 µM (active) | inactive
28 | COC(=O)c1ccc(C(NC(=O)OCc2ccccc2)/C(F)=C/[C@@H](C)C(=O)NCc2cc(F)cc(F)c2)cc1 (stereo not given in full) | inactive | 3.98 µM (active) | inactive
29 | CC1(C(=O)NCCN2CCOCC2)C=CC2(CCCCC2)N1C(=O)c1ccccc1 (stereo not given) | inactive | 7.94 µM (active) | inactive
30 | COC(=O)c1ccc(C(/C=C/[C@@H](C)C(=O)N(C)Cc2ccccc2)NC(=O)OCc2ccccc2)cc1 (stereo not given in full) | inactive | 1.58 µM (active) | inactive
31 | C[C@]1(C(=O)NCCCNc2ncc(C(F)(F)F)cc2Cl)C=C[C@@H](Cc2ccccc2)N1C(=O)c1ccccc1 | inactive | 3.16 µM (active) | inactive
32 | CN(C)C(=O)[C@]1(C)C[C@H]1[C@H](NC(=O)CNC(=O)[C@@H]1CCCN1C(=O)[C@]1(C)C[C@H]1[C@H](NC(=O)OCc1ccccc1)c1ccccc1)c1ccccc1 | inactive | 0.398 µM (active) | inactive
33 | C[C@]1(C(=O)NCCN2CCOCC2)C=C[C@@H](Cc2ccccc2)N1C(=O)c1ccccc1 | inactive | 7.94 µM (active) | inactive
34 | COC(=O)c1ccc(C(NC(=O)OCc2ccccc2)/C(C)=C/[C@@H](C)C(=O)NCc2cccnc2)cc1 (stereo not given in full) | inactive | 0.794 µM (active) | inactive
35 | COC(=O)[C@@H]1C[C@@]1(C)[C@@H](NC(=O)OCc1ccccc1)c1ccccc1 | inactive | 25.1 µM (active) | inactive
36 | COC(=O)c1ccc(C(/C=C/[C@@H](C)C(=O)NCc2ccc(OC)c(O)c2)NC(=O)OCc2ccccc2)cc1 (stereo not given in full) | inactive | 6.31 µM (active) | inactive
37 | COC(=O)c1ccc(C(NC(=O)OCc2ccccc2)/C(C)=C/[C@@H](C)C(=O)NCCO)cc1 (stereo not given in full) | inactive | 2.51 µM (active) | inactive
38 | COC(=O)c1ccc(C(NC(=O)OCc2ccccc2)/C(I)=C/[C@@H](C)C(=O)NCc2ccncc2)cc1 (stereo not given in full) | inactive | 1.58 µM (active) | inactive
39 | CC1(C)OCC(CSC2=C(SCC3COC(C)(C)O3)C(=O)c3ncccc3C2=O)O1 (stereo not given) | inactive | 15.8 µM (active) | inactive
40 | CC(=O)N1[C@H](Cc2ccccc2)C=C[C@]1(C)C(=O)NCCN1CCOCC1 | inactive | 15.8 µM (active) | inactive
41 | CNC(=O)C1(C)C=CC2(CCCCC2)N1C(C)=O (stereo not given) | inactive |  | inactive
42 | COC(=O)c1ccc(C(NC(=O)OCc2ccccc2)/C(=C/[C@@H](C)C(=O)NCc2ccccc2)c2cccnc2)cc1 (stereo not given in full) | inactive |  | inactive

Row | Compound | outcome [1] | Potency [2] | Potency [3]
43 | COC(=O)CCCCCN1C(=O)NC(CC2CC2)C(C(=O)OCc2ccccc2)=C1C (stereo not given) | inactive |  | inactive
44 | CC(=O)N1[C@H](C)C=C[C@]1(Cc1ccccc1)C(=O)O | inactive |  | inactive
45 | COCCNC(=O)[C@H](C)/C=C/C(NC(=O)OCc1ccccc1)c1ccc(C(=O)OC)cc1 (stereo not given in full) | inactive |  | inactive
46 | C[C@H](NC(=O)[C@@H]1C[C@H]1[C@@H](NC(=O)OCc1ccccc1)c1ccccc1)c1ccccc1 | inactive |  | inactive
47 | COC(=O)N1[C@H](C)C=C[C@]1(Cc1ccccc1)C(=O)NCc1ccc(C)o1 | inactive |  | inactive
48 | CC1(C(=O)NCCN2CCOCC2)C=CCN1C(=O)c1ccccc1 (stereo not given) | inactive |  | inactive
49 | COC(=O)[C@@]1(C)C=C[C@@H](Cc2ccccc2)N1C(=O)c1ccccc1 | inactive |  | inactive
50 | COC(=O)c1ccc(C(NC(=O)OCc2ccccc2)/C(=C/[C@@H](C)C(=O)N[C@@H](CO)Cc2ccccc2)c2cccnc2)cc1 (stereo not given in full) | inactive | 1 µM (active) | inactive
51 | COC(=O)CNC(=O)C1(CC(C)C)C=CCN1C(C)=O (stereo not given) | inactive |  | inactive
52 | COC(=O)c1ccc(C(NC(=O)OCc2ccccc2)/C(F)=C/[C@@H](C)C(=O)NC2CCCCC2)cc1 (stereo not given in full) | inactive | 3.98 µM (active) | inactive
53 | COC(=O)c1ccc(C(NC(=O)OCc2ccccc2)/C(=C/[C@@H](C)C(=O)NCC2CC2)c2cccnc2)cc1 (stereo not given in full) | inactive |  | inactive
54 | CC(=O)N1CC=CC1(CC(C)C)C(=O)NCc1ccc(C)o1 (stereo not given) | inactive |  | inactive
55 | CNC(=O)[C@H](C)/C=C(\c1cccnc1)C(NC(=O)OCc1ccccc1)c1ccc(C(=O)OC)cc1 (stereo not given in full) | inactive |  | inactive
56 | CC(=O)N1CC=CC1(CC(C)C)C(=O)NCC1CC1 (stereo not given) | inactive |  | inactive
57 | CC(Cc1ccccc1)C(=O)N[C@@H](CO)Cc1ccccc1 (stereo not given in full) | inactive |  | inactive
58 | COC(=O)N1[C@H](C)C=C[C@]1(Cc1ccccc1)C(=O)NCCCNc1ncc(C(F)(F)F)cc1Cl | inactive |  | inactive
59 | CC(=O)N1CC=CC1(CC(C)C)C(=O)NCCc1c[nH]c2ccccc12 (stereo not given) | inactive | 3.98 µM (active) | inactive
60 | CCC[C@@H]1C[C@@]1(CCC)[C@@H](NP(=O)(c1ccccc1)c1ccccc1)c1ccc(C(=O)OC)cc1 | inactive |  | inactive
61 | COc1ccc(CNC(=O)C(C)Cc2ccccc2)cc1O (stereo not given) | inactive |  | inactive
62 | CC(=O)N1CC=CC1(CC(C)C)C(=O)NCc1cc(F)cc(C(F)(F)F)c1 (stereo not given) | inactive | 12.6 µM (active) | inactive
63 | CC1=C(C(=O)OCc2ccccc2)C(c2ccc(C(F)(F)F)cc2)NC(=O)N1CCCCCC(=O)O (stereo not given) | inactive |  | inactive
